This is a sample that favours compounds with a hit; in the whole collection about 1.3% have one here.
CRFR2-BP ag: CRF-BP/CRF-R2 complex agonism; activation, % at 13.2 µM; HEK293 CRF-R2/CRF-BP, calcium dye fluorescence (FLIPR); percent of saturating CRF peptide response; 350,000 tested, 0.46% active;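 active = activation of at least 50%, plus an integration ratio under a set limit after plate pattern correction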
Cardiac RTF inh: cardiac RTF calcium desensitization; IANBD-labeled cardiac RTF, Ca2+ fluorescence; AID 493244; 340,000 tested, 0.12% active; inhibition, % at 7.15 µM;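 active = inhibition above the mean inhibition of all tested compounds plus 3 SD, cut at about 17% in these data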;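 note: assay run at fixed EC70 calcium of 1.6 mM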
LANA DNA inh: inhibitors of KSHV LANA C-terminal domain DNA binding. 340,000 tested, 0.078% active. AID 504423. inhibition, % at 9 µM. MBP-C-LANA/FAM-LBS DNA binding, fluorescence polarization;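 active = highest replicate inhibition at or above 60% at 9 µM, even if other replicates fall short; inactive = all replicates below 60% inhibition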
cardiac RTF act: cardiac RTF calcium sensitization | IANBD-labeled TnC RTF fluorescence at EC20 calcium; 0% EC20 calcium, 100% full calcium | activation, % at 7.2 µM | 340,000 tested, 0.24% active;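 active = activation above the mean over all tested compounds plus 3 SD, cut at about 30% in these data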;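 note: rise in fluorescence read as greater calcium sensitivity of cardiac thin filaments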
Keap1 Nrf2 FP: Keap1-Nrf2 (human) interaction inhibition. inhibition, % at 9.4 µM. 340,000 tested, 0.15% active. Keap1 Kelch-Nrf2 peptide fluorescence polarization, 1536-well. Q14145; in the data active = inhibition above about 12%;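 note: human Keap1 Kelch domain with fluorescein labeled Nrf2 9mer peptide probe; higher means more block of Keap1 binding to Nrf2 peptide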
Target sequence (Q14145 whole entry, looked up, the tested form may be a part): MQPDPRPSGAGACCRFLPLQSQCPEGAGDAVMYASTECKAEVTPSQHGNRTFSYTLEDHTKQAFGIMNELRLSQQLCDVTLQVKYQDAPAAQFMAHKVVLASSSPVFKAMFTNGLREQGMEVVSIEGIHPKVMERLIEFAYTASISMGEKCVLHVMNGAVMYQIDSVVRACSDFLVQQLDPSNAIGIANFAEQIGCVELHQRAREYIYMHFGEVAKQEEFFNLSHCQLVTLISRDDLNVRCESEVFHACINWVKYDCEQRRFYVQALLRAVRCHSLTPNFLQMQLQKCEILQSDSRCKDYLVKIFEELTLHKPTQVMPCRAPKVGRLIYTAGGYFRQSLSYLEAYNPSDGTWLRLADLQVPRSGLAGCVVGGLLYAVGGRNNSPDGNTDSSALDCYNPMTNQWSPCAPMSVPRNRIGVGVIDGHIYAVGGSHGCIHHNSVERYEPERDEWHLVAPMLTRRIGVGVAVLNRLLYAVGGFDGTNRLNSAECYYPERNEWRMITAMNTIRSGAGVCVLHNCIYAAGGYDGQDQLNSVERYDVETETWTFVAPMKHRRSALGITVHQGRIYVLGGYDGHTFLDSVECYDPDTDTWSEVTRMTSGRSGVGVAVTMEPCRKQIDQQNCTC
CRFR2-BP antag: blocks CRF-induced signaling of the CRF-BP/CRF-R2 complex; HEK293 CRF-R2/CRF-BP, CRF-induced calcium fluorescence; inhibition, % at 11.8 µM; 350,000 tested, 0.59% active; AID 588475;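 active = inhibition of the ligand-induced calcium signal above about 50% at the single tested concentration, limit read from the data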
Numbers stand for hits.

How did Cc1cc(C)c(S(=O)(=O)N2CCOC2CNC(=O)C(=O)NCCCN2CCCC2=O)c(C)c1 (centres undefined) do in these assays?
CRFR2-BP ag: inactive; Cardiac RTF inh: inactive; LANA DNA inh: inactive; cardiac RTF act: inactive; Keap1 Nrf2 FP: inactive; CRFR2-BP antag: inactive

Results for O=[N+]([O-])c1ccc2[nH]c(=S)[nH]c2c1 ?
CRFR2-BP ag: inactive; Cardiac RTF inh: inactive; LANA DNA inh: inactive; cardiac RTF act: inactive; Keap1 Nrf2 FP: inactive; CRFR2-BP antag: inactive

How did CN(c1ccccc1)S(=O)(=O)c1ccc2c(c1)oc(=O)n2C do in these assays?
CRFR2-BP ag: inactive; Cardiac RTF inh: inactive; LANA DNA inh: inactive; cardiac RTF act: inactive; Keap1 Nrf2 FP: inactive; CRFR2-BP antag: 59

Results for O=C(NCc1ccco1)/C(=C/c1ccccc1)NC(=O)c1ccco1 ?
CRFR2-BP ag: inactive; Cardiac RTF inh: inactive; LANA DNA inh: inactive; cardiac RTF act: inactive; Keap1 Nrf2 FP: inactive; CRFR2-BP antag: inactive

What do the screens show for `CC(C)N1CC(C(=O)Nc2ccc(Br)c(Cl)c2)CC1=O` (centres undefined)?
CRFR2-BP ag: inactive; Cardiac RTF inh: inactive; LANA DNA inh: inactive; cardiac RTF act: inactive; Keap1 Nrf2 FP: inactive; CRFR2-BP antag: 60

How did O=C(NCCN1CCOCC1)c1cccc(Br)c1 do in these assays?
CRFR2-BP ag: inactive; Cardiac RTF inh: inactive; LANA DNA inh: inactive; cardiac RTF act: inactive; Keap1 Nrf2 FP: inactive; CRFR2-BP antag: inactive

How did O=C(Cn1nc(Cl)nc1Cl)Nc1ccccc1 do in these assays?
CRFR2-BP ag: inactive; Cardiac RTF inh: inactive; LANA DNA inh: inactive; cardiac RTF act: inactive; Keap1 Nrf2 FP: inactive; CRFR2-BP antag: 61

How did CCOC(=O)c1nnn(-c2nonc2N)c1CN(C)C1CCCCC1 do in these assays?
CRFR2-BP ag: inactive; Cardiac RTF inh: inactive; LANA DNA inh: inactive; cardiac RTF act: inactive; Keap1 Nrf2 FP: inactive; CRFR2-BP antag: 60

Results for Cc1cc(C2C(C#N)=C(N)SC(N)=C2C#N)c(C)s1 ?
CRFR2-BP ag: 104.0; Cardiac RTF inh: inactive; LANA DNA inh: inactive; cardiac RTF act: 41.1; Keap1 Nrf2 FP: inactive; CRFR2-BP antag: inactive

What do the screens show for `Cc1cccc(-c2nnc(NC(=O)c3ccc(Cl)cc3)o2)c1`?
CRFR2-BP ag: 108; Cardiac RTF inh: inactive; LANA DNA inh: inactive; cardiac RTF act: inactive; Keap1 Nrf2 FP: inactive; CRFR2-BP antag: inactive

Results for N#Cc1cccc(NC(=O)CSc2ccc3c4c(cccc24)C(=O)c2ccccc2-3)c1 ?
CRFR2-BP ag: 224; Cardiac RTF inh: inactive; LANA DNA inh: inactive; cardiac RTF act: 42; Keap1 Nrf2 FP: inactive; CRFR2-BP antag: inactive

How did COc1ccc(C2CC(c3ccccc3)Nc3nc(N)nn32)cc1 (centres undefined) do in these assays?
CRFR2-BP ag: inactive; Cardiac RTF inh: inactive; LANA DNA inh: inactive; cardiac RTF act: inactive; Keap1 Nrf2 FP: inactive; CRFR2-BP antag: inactive

Results for COc1ccc(COc2cc(-c3cccc(OC)c3)nc3ccc(NC(=O)c4ccc(N(C)C)cc4)cc23)cc1 ?
CRFR2-BP ag: inactive; Cardiac RTF inh: inactive; LANA DNA inh: inactive; cardiac RTF act: inactive; Keap1 Nrf2 FP: inactive; CRFR2-BP antag: inactive

Results for COc1ccc2c(c1)c1ccccc1n2C ?
CRFR2-BP ag: inactive; Cardiac RTF inh: inactive; LANA DNA inh: inactive; cardiac RTF act: inactive; Keap1 Nrf2 FP: inactive; CRFR2-BP antag: inactive

What do the screens show for `O=C(NCCN1C(=O)S/C(=C\c2ccccc2F)C1=O)C1CC(=O)N(Cc2ccccc2)C1` (centres undefined)?
CRFR2-BP ag: inactive; Cardiac RTF inh: inactive; LANA DNA inh: inactive; cardiac RTF act: inactive; Keap1 Nrf2 FP: inactive; CRFR2-BP antag: inactive

Results for Cc1nc(N)sc1-c1csc(N(C)c2ccc(O)cc2)n1 ?
CRFR2-BP ag: inactive; Cardiac RTF inh: inactive; LANA DNA inh: inactive; cardiac RTF act: inactive; Keap1 Nrf2 FP: inactive; CRFR2-BP antag: 51

Results for CC(=O)/C=C/n1c(=S)oc2ccccc21 ?
CRFR2-BP ag: inactive; CRFR2-BP antag: 70

How did COc1cccc(C2C=C(c3ccc(Br)s3)Nc3ncnn32)c1OC (centres undefined) do in these assays?
CRFR2-BP ag: 106.1; Cardiac RTF inh: inactive; LANA DNA inh: inactive; cardiac RTF act: 37.1; Keap1 Nrf2 FP: inactive; CRFR2-BP antag: inactive

How did COc1ccc(NC2CC(=O)N(c3cc([N+](=O)[O-])ccc3C)C2=O)cc1 (centres undefined) do in these assays?
CRFR2-BP ag: inactive; Cardiac RTF inh: inactive; LANA DNA inh: inactive; cardiac RTF act: inactive; Keap1 Nrf2 FP: inactive; CRFR2-BP antag: inactive

Results for N#CC1(C#N)C(c2ccccc2)OC23CCCCC2C1(C#N)C(=N)O3 (centres undefined) ?
CRFR2-BP ag: inactive; Cardiac RTF inh: inactive; LANA DNA inh: inactive; cardiac RTF act: 30; Keap1 Nrf2 FP: 21; CRFR2-BP antag: inactive

How did OCCOCCN1CCN(C(=S)Nc2ccccc2)CC1 do in these assays?
CRFR2-BP ag: inactive; Cardiac RTF inh: inactive; LANA DNA inh: inactive; cardiac RTF act: inactive; Keap1 Nrf2 FP: inactive; CRFR2-BP antag: 70

Results for O=C(COC(=O)c1ccc[n+]([O-])c1)Nc1ccc([N+](=O)[O-])cc1C(F)(F)F ?
CRFR2-BP ag: inactive; Cardiac RTF inh: inactive; LANA DNA inh: inactive; cardiac RTF act: inactive; Keap1 Nrf2 FP: inactive; CRFR2-BP antag: inactive

Results for COc1ccc(NC(=O)/C(Cl)=C(/Cl)S(=O)Cc2ccc(Cl)cc2)cn1 (centres undefined) ?
CRFR2-BP ag: 88.3; Cardiac RTF inh: inactive; LANA DNA inh: inactive; cardiac RTF act: inactive; Keap1 Nrf2 FP: inactive; CRFR2-BP antag: inactive

How did O=C/C(=C\Nc1ccccn1)c1nc2ccccc2o1 do in these assays?
CRFR2-BP ag: inactive; Cardiac RTF inh: inactive; LANA DNA inh: inactive; cardiac RTF act: inactive; Keap1 Nrf2 FP: inactive; CRFR2-BP antag: inactive

Results for CCN1/C(=C\C(=S)Nc2ccccc2)Sc2ccccc21 ?
CRFR2-BP ag: inactive; Cardiac RTF inh: inactive; LANA DNA inh: inactive; cardiac RTF act: inactive; Keap1 Nrf2 FP: inactive; CRFR2-BP antag: inactive

What do the screens show for `Cc1ccc(OCC(=O)Nc2ccc([N+](=O)[O-])cn2)cc1C`?
CRFR2-BP ag: inactive; Cardiac RTF inh: inactive; LANA DNA inh: inactive; cardiac RTF act: inactive; Keap1 Nrf2 FP: inactive; CRFR2-BP antag: 51

What do the screens show for `CN(C)CCOc1ccc2c(c1)C(=O)C(=Cc1ncc([N+](=O)[O-])n1C)C2`?
CRFR2-BP ag: inactive; CRFR2-BP antag: inactive

Results for NNc1nnc2c3cc(F)ccc3n(Cc3ccccc3)c2n1 ?
CRFR2-BP ag: inactive; Cardiac RTF inh: inactive; LANA DNA inh: 61.8; cardiac RTF act: inactive; Keap1 Nrf2 FP: inactive; CRFR2-BP antag: inactive

What do the screens show for `CC(Oc1ccccc1)C(=O)Nc1ccc(NC(=O)c2ccccc2)cc1` (centres undefined)?
CRFR2-BP ag: inactive; Cardiac RTF inh: inactive; LANA DNA inh: inactive; cardiac RTF act: inactive; Keap1 Nrf2 FP: inactive; CRFR2-BP antag: inactive
